TLR4-MyD88 BLA: TLR4-MyD88 interaction inhibition in cells; O00206+Q99836; HeLa CL3-4 TLR4/MyD88 BLA complementation, FRET ratio; inhibition, % at 8.4 µM; 200,000 compounds, 0.18% hits; in the data active = inhibition above about 25%;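 note: 0% = vehicle and 100% = reference inhibitor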
NOD2-RIPK2 inh: inhibitors of human NOD2-RIPK2 interaction; O43353; CHO BLA complementation NOD2-RIPK2, CCF4 ratio; inhibition, % at 4.98 µM; 360,000 compounds, 0.38% hits; AID 624267; in the data active = inhibition above about 21%;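 note: 0% = vehicle only and 100% = reference blocker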
IDE cell inh: inhibitors of human insulin-degrading enzyme in cells | P14735 | HEK cells, FAbetaB cleavage, fluorescence polarization | inhibition, % at 5.59 µM | 320,000 compounds, 0.41% hits | AID 434962;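 active = percent inhibition above the average of all tested compounds plus 3 SD, set per screening campaign, cut at about 16% in these data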;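 note: IDE supplied by intact live HEK cells; FP after avidin binding of uncleaved biotin substrate so inhibition keeps polarization high; 0% = DMSO wells and 100% = 60 µM reference IDE inhibitor Ii1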
IDE cell activ: boosts human insulin-degrading enzyme activity in HEK cells | P14735 | FAbeta-B cleavage, fluorescence polarization; 0% vehicle, 100% cell-free pure enzyme wells | activation, % at 5.96 µM | 340,000 compounds, 0.073% hits | AID 493087;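 active = activation above the mean of all tested compounds plus 3 SD, set per screening campaign, cut at about 17% in these data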
TLR9-MyD88 inh: TLR9-MyD88 interaction inhibition; Q9NR96+Q99836; CHO BLA complementation TLR9-MyD88, CCF4 FRET ratio; inhibition, % at 4.98 µM; 340,000 compounds, 0.21% hits; AID 504734;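 active = inhibition above the mean over all tested compounds plus 3 SD, cut at about 21% in these data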;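 note: 0% = DMSO only wells and 100% = clavulanate BLA inhibitor control wells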
NOD2 RIPK2 conf: NOD2-RIPK2 interaction inhibition confirmed | CHO cells, NOD2-RIPK2 BLA complementation, CCF4 FRET | inhibition, % at 4.98 µM | AID 624370 | shares compounds with NOD2-RIPK2 inh | 1,200 compounds, 70% hits;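 active = mean inhibition across replicates above a set limit taken from the earlier primary screen, cut at about 21% in these data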;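 note: 0% = DMSO-only wells and the high end = clavulanate BLA-blocked wells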
BLA counter: counter-screen for NOD2-RIPK2 interaction inhibitors: BLA reporter. shares compounds with NOD2-RIPK2 inh. CHO BLA reporter, CCF4 FRET ratio, counterscreen. inhibition, % at 4.98 µM. 1,200 compounds, 57% hits. AID 624371;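 active = mean inhibition above the low-control mean inhibition plus three low-control SD, cut at about 11% in these data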;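 note: 0% = DMSO only wells and 100% = clavulanate high control wells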
Starred values were filed as active, the others as inactive; x = not tested or not shown. An excerpt weighted towards active compounds, which were near 0.86% of everything screened.

SMILES	TLR4-MyD88 BLA	NOD2-RIPK2 inh	IDE cell inh	IDE cell activ	TLR9-MyD88 inh	NOD2 RIPK2 conf	BLA counter
CCOc1ccc(CNC(=O)C2CCN(c3nnc(C)c4c(C)n(-c5ccc(C)cc5)nc34)CC2)cc1	x	35.9*	-0.3	9.8	7.2	47.6*	18.9*
Cc1nn(-c2ccccc2)c(Cl)c1/C=C/C(=O)c1ccccc1	2.7	-3.8	-2.3	7.5	-5.0	x	x
Cc1ccccc1-c1csc(C(O)c2ccc(F)cc2)n1 (stereo not drawn)	x	-3.6	x	x	x	x	x
CCOC(=O)C1(CC2CC2)CCN(Cc2ccc(C(=O)OC)cc2)CC1	3.1	0.2	2.4	9.0	5.5	x	x
O=C(NCc1ccccc1)C(CCc1ccccc1)n1c(=O)c(-c2cc3ccccc3[nH]2)nc2ccccc21 (stereo not drawn)	x	50.1*	x	x	x	46.4*	68.8*
CSCCC(c1nc2ccccc2[nH]1)n1c(/C=C/c2ccc(F)c(F)c2)nc2ccccc21 (stereo not drawn)	x	-13.9	x	x	x	x	x
COc1ccc(C(C(=O)NC2CCCCC2)n2c(=O)c(-c3cc4ccccc4[nH]3)nc3ccccc32)cc1 (stereo not drawn)	x	43.7*	x	x	x	40.8*	64.9*
O=Nc1c(O)n(Cc2ccccc2)c2ccccc12	x	2.4	2.3	-1.2	9.2	x	x
O=C(NC(Cc1ccccc1)C(=O)O)/C(=C\c1ccc(Cl)cc1)NC(=O)c1ccccc1 (stereo not drawn)	-2.8	-9.6	-0.4	0.9	-4.2	x	x
Cc1ccc(NN2C(=O)C=C(c3ccccc3)C2=O)cc1	-2.7	84.0*	x	x	x	85.8*	0.6
COc1ccc(CCNC(=O)C/C(C)=N/NC(=O)c2ccc([N+](=O)[O-])cc2Cl)cc1OC	x	45.9*	-6.0	-0.8	-4.5	-4.0	-2.2
CCOC(=O)Nc1nc2ccc(Cn3cccc3)cc2[nH]1	x	-7.7	x	-3.1	-0.9	x	x
O=C(NC1CCCCC1)C(c1ccccc1)n1c(=O)c(-c2cc3ccccc3[nH]2)nc2ccccc21 (stereo not drawn)	x	43.5*	x	x	x	40.0*	66.0*
Cc1ccc(-c2csc3nc(C)n(-n4c(C)ccc4C)c(=O)c23)o1	7.7	49.3*	0.8	-3.4	-9.3	0.5	-1.4
CN(C)CCCNc1ncnc2c1c(-c1ccccc1)cn2-c1ccccc1	x	11.9	2.5	-2.0	13.4	x	x
COc1ccc(-n2nc3c(N4CCC(C(=O)NCc5cccc(C)c5)CC4)nnc(C)c3c2C)cc1	x	13.2	-3.5	0.7	6.2	x	x
COc1cccc(NC(=O)c2cc([N+](=O)[O-])ccc2N2CCN(C)CC2)c1	8.5	0.5	2.9	2.2	-1.0	x	x
Cc1cccc(C(=O)Nc2ccc(C(=O)/C=C/c3ccncc3)cc2)c1	x	56.2*	10.7	-23.2	8.6	76.4*	1.9
CCOC(=O)Nc1ccc2c3c(cccc13)-c1ccccc1-2	x	33.7*	x	2.4	16.0	31.4*	47.2*
CCc1cc(-c2n[nH]c(=S)n2C(C)c2ccccc2)cs1 (stereo not drawn)	-5.8	8.6	0.6	-17.6	3.5	x	x
COc1ccccc1CCNC(=O)C1CCN(c2nnc(C)c3c(C)n(-c4ccc(C)cc4)nc23)CC1	x	5.2	2.2	-7.0	2.1	x	x
COc1ccc2oc(=O)c(-c3nnc(NCc4ccco4)s3)cc2c1	11.5	21.2*	-0.7	1.4	20.5	49.0*	49.4*
O=C1c2cccc3c([N+](=O)[O-])ccc(c23)C(=O)N1O	x	20.9*	-2.2	2.1	9.4	17.2	12.5*
CCCCNC(=S)Nc1ccc(-c2nc3ccc(C)cc3s2)cc1	-6.2	23.0*	-1.3	0.2	-9.1	-0.7	-2.8
O=S(=O)(Nc1cccc(F)c1)c1ccc(S(=O)(=O)N2CCOCC2)cc1	x	-18.2	x	x	14.8	x	x
SMILES	TLR4-MyD88 BLA	NOD2-RIPK2 inh	IDE cell inh	IDE cell activ	TLR9-MyD88 inh	NOD2 RIPK2 conf	BLA counter
Cc1ccc(C(=O)c2ccccc2C(=O)OCC(=O)NCCc2ccc(Cl)cc2Cl)cc1	-1.5	-4.2	-1.3	4.6	1.9	x	x
CC(=O)Nc1ccc(S(=O)(=O)Nc2nc3ccccc3nc2Nc2ccc3ccccc3c2)cc1	-9.9	22.4*	-1.7	-2.3	4.3	-4.8	-1.6
Cc1ccc(S(=O)(=O)c2cc3ccccc3oc2=O)cc1	5.8	3.4	4.7	1.9	-3.8	x	x
Nc1c2c(nc3ccn(Cc4ccccc4)c(=O)c13)CCC2	2.6	-4.7	6.0	0.4	-5.7	x	x
COc1ccccc1Cc1c(-c2ccco2)nc2c(C)cc(Br)cn12	x	24.6*	x	x	x	1.4	-5.3
O=C1OCCN1C(=O)[C@H]1[C@H](c2ccccc2)C(c2cccc(Cl)c2)=NN1c1ccc(Br)cc1	x	30.7*	x	5.9	-5.5	15.8	46.9*
Cc1ccc2cc3cc(C(=O)NC4CCCCC4)oc3nc2c1	x	2.4	7.1	2.0	2.4	x	x
COc1ccc2c(c1)C(=O)C(=O)N2CC1COc2ccccc2O1 (stereo not drawn)	x	12.0	5.9	-0.1	-0.1	x	x
O=C(NC1CCCCC1)C(c1ccnc2ccccc12)n1c(=O)c(-c2cc3ccccc3[nH]2)nc2ccccc21 (stereo not drawn)	x	51.0*	x	x	x	49.7*	66.6*
O=C(CC1Sc2ccccc2NC1=O)Nc1cccnc1 (stereo not drawn)	-15.8	-10.7	-0.4	2.8	1.1	x	x
O=c1[nH]c2cc3c(cc2cc1CN(Cc1nnnn1CC1CCCO1)C1CCCCC1)OCO3 (stereo not drawn)	13.9	22.2*	-2.8	2.1	19.9	4.5	0.5
O=C1C2C3C=CC(C3)C2C(=O)N1CNc1ccc(O)cc1 (stereo not drawn)	x	x	4.0	x	x	x	x
Cc1ccnc(NC(=O)CCC(=O)N(CC(=O)NCc2ccccc2)c2ccc3c(c2)OCO3)c1	2.0	32.2*	-1.5	-1.8	-2.6	-5.8	-4.8
O=[N+]([O-])c1ccc2nc(NN=Cc3ccc(O)cc3)sc2c1	x	23.4*	x	-0.3	8.2	24.6*	31.9*
O=C(Cn1nnc(-c2ccc(Cl)cc2)n1)N1CCN(C(=O)c2ccco2)CC1	x	-6.8	-2.5	5.4	-0.3	x	x
O=C(COc1cc2oc(=O)c3c(c2cc1Cl)CCC3)NCC1CCC(C(=O)O)CC1 (stereo not drawn)	x	7.8	3.4	5.2	2.5	x	x
COc1ccc(CNC(=O)C2CCN(c3nn4c(=O)cc(C)nc4s3)CC2)cc1	x	-8.3	0.4	3.9	-4.2	x	x
Cc1[nH]c2ccccc2c1C1=CC(=O)C=CC1=O	x	45.0*	x	-36.6	16.2	62.2*	12.9*
COc1ccc(NS(=O)(=O)c2ccc(-c3cnc(C4CC4)o3)cc2)cc1OC	x	3.2	7.2	-4.5	-6.5	x	x
CC(=O)N1CCN(c2ccc(NC(=O)c3ccc([N+](=O)[O-])o3)cc2Cl)CC1	x	28.2*	-3.6	2.4	4.1	26.7*	6.4
COc1cccc(CNc2nc3ccccc3n2C)c1O	x	5.6	1.6	0.3	-9.8	x	x

Screens (PubChem)
